From PubChem BioAssay
uPA generation: inhibitors of cell surface uPA generation. cell surface uPA generation assay, qHTS. Potency, µM (doses to about 38.3 µM), hits mostly inhibitors. 330,000 compounds, 0.31% hits. AID 540303; active = well fitted inhibition curve with a large enough effect; inconclusive = small, poorly fitted or top-dose-only effect; inactive = no such curve, though single readings can be large or run the other way; tested in mouse RAW 264.7 cells; note: nearly all actives have a fitted effect of over 55% in size
TDP1 cell CPT: growth inhibition of DT40 Tdp1-/-;hTDP1 cells with camptothecin (screen for TDP1 inhibitors) | chicken DT40 Tdp1-/-;hTDP1 cells + 20 nM CPT, ATP luminescence, 48 h | Potency, µM (titrated, usually from 46.2 µM), actives largely listed as inhibitors | 420,000 compounds, 12% hits | AID 686979; note: nearly all actives have a fitted effect of over 55% in size
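Chicken DT40 Tdp1-/- cells complemented with human TDP1, 400 cells/well, exposed to compounds plus 20 nM camptothecin for at least 48 h at 37 C; viability read as ATP content by CellTiter-Glo luminescence.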
HT1080-NT tox: kills 2HG-producing HT-1080-NT fibrosarcoma cells. Potency, µM (top dose mostly 46.1 µM), usual class: cytotoxic. 360,000 compounds, 1.6% hits. HT-1080-NT fibrosarcoma viability, CellTiter-Glo ATP luminescence, 48 h;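 note: NT is the 2HG producing partner of a matched IDH1 knockdown line; nearly all actives have a fitted effect of over 55% in size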
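Compounds were tested in concentration-response format on HT-1080-NT cells for 48 hours at 37 degrees C. Cell viability came from CellTiter-Glo luminescence; curves were classified by r2, response magnitude and activity.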
IL-1B inflam inh: blocks inflammasome-driven IL-1 beta release; activity change, % at 57.5 µM; 360,000 compounds, 4.7% hits; THP-1 LPS/ATP IL-1B secretion, AlphaLISA, 16 h; stronger effect = lower value; in the data active = activity change below about -50%; inconclusive = mostly about -30% to -49%
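THP-1 cells pretreated 1 hr with compounds (up to 57.5 uM final), then stimulated with LPS (250 ng/mL final) plus ATP (1.25 mM final); secreted IL-1B measured by AlphaLISA after 16 hr, decreased signal indicating inhibition.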
TDP1 cell noCPT: qHTS for Inhibitors of human tyrosyl-DNA phosphodiesterase 1 (TDP1): qHTS in cells in absence of CPT; DT40 Tdp1-/- hTDP1 cells, no CPT, ATP luminescence, 48 h; AID 686978, 2013; 420,000 compounds, 15% hits; Potency, µM (series often up to 46.2 µM), actives largely listed as inhibitors; note: nearly all actives have a fitted effect of over 55% in size
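Luminescent ATP content (CellTiter-Glo) served as the growth readout. Knockout chicken DT40 cells expressing human TDP1 were exposed to compounds without camptothecin for a minimum 48 hr at 37 °C.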
HT1080 IDH1KD tx: HT-1080 IDH1 knockdown cell toxicity (counter line) | HT-1080 IDH1 knockdown viability, ATP luminescence, 48 h | Potency, µM (titrated, usually from 46.1 µM), most hits filed as cytotoxic | 360,000 compounds, 2% hits | AID 686971
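HT-1080-IDH1KD cells (IDH1 knocked down), 750/well in RPMI with 5% FBS, treated with compound 48 h at 37 degrees C. Viability by CellTiter-Glo luminescence, normalised to DMSO and no-cell wells; concentration-response curves classed.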
Each line names hits and unclear results; the compound was inactive in the other large screens; ! = not confirmed by another sample. This is a sample that favours compounds with a hit; in the whole collection about 19% have one here. Unless noted, calls come from the whole dose curve; as a rule, active = well fitted curve in the direction sought with a large enough effect; inconclusive = small, poorly fitted or top-dose-only effect, or another doubt; inactive = no such curve, though single readings can be large; an effect the other way counts as inactive or inconclusive.

O=C(COCc1cc(-c2ccc3c(c2)OCO3)on1)NCc1ccccc1Cl	TDP1 cell noCPT inconclusive (no result: uPA generation, HT1080-NT tox, IL-1B inflam inh, HT1080 IDH1KD tx)
CN(C)C(=S)N=c1ssc(=S)n1Cc1cccnc1	TDP1 cell CPT 1.84µM, TDP1 cell noCPT 2.59µM
COc1ccc(CN2CCC3(CCC(CNC(=O)C4CCCO4)O3)CC2)c(C)c1C (stereo not drawn)	TDP1 cell CPT inconclusive (no result: uPA generation, HT1080-NT tox, IL-1B inflam inh, HT1080 IDH1KD tx)
CCCCNC(=O)c1ccc2nc(CC)c(N(CCC(C)C)CCN(C)C)n2c1	TDP1 cell CPT inconclusive, HT1080-NT tox inconclusive, TDP1 cell noCPT inconclusive, HT1080 IDH1KD tx inconclusive (no result: uPA generation)
C=CCn1c(O)c(N=NC(=S)Nc2ccccc2C)c2cc(S(=O)(=O)N3CCOCC3)ccc21	TDP1 cell CPT 3.3µM, HT1080-NT tox inconclusive, TDP1 cell noCPT 0.73µM, HT1080 IDH1KD tx inconclusive
COc1cccc(N2CCN(C(=O)c3cccc(S(=O)(=O)N4CCCC4)c3)CC2)c1	TDP1 cell noCPT inconclusive (no result: uPA generation)
CC(C)c1ccc(NC(=O)CCS(=O)(=O)c2cccc3nonc23)cc1	TDP1 cell CPT 16µM!, TDP1 cell noCPT 23µM
CC(C)CCc1noc(CN2CCN(CC(=O)NC(C)C)CC2)n1	TDP1 cell CPT 26µM, TDP1 cell noCPT 26µM
CC(C)N(C(=O)CSc1ncnc2sc(-c3ccccc3)cc12)C(C)C	TDP1 cell CPT inconclusive, TDP1 cell noCPT 14.6µM
CC(=O)CCS(=O)(=O)c1ccc(NC(C)=O)cc1	uPA generation inconclusive, TDP1 cell CPT 13µM, HT1080-NT tox inconclusive, TDP1 cell noCPT 18µM, HT1080 IDH1KD tx inconclusive
CCCC12CN3CC(C)(CN(C1)C3c1ccc(OC(C)C)cc1)C2=O (stereo not drawn)	TDP1 cell noCPT inconclusive
CCOC(=O)C1CCCN(C(=O)c2ccc3c(c2)C(C)(C)CCC3(C)C)CC1 (stereo not drawn)	TDP1 cell CPT 8.2µM, HT1080-NT tox inconclusive, TDP1 cell noCPT 6.5µM, HT1080 IDH1KD tx inconclusive (no result: uPA generation)
Cn1c(=O)c(=O)n(C)c2cc(S(=O)(=O)NCCOc3ccccc3)ccc21	none
CCN(C(=O)CSc1nc2cc(S(=O)(=O)N(CC)CC)ccc2n1CC)C1CCS(=O)(=O)C1 (stereo not drawn)	none
OCCNc1ncnc2c1ncn2[C@H]1CN(Cc2ccc(-c3ccccc3)cc2)C[C@@H](CO)O1	TDP1 cell CPT inconclusive, TDP1 cell noCPT inconclusive (no result: uPA generation)
CCOc1ccc(C(=O)O/N=C(\N)c2ccccn2)cc1	uPA generation inconclusive, HT1080-NT tox inconclusive, TDP1 cell noCPT inconclusive
CCOc1ccccc1CNC(=O)Cn1c(-c2ccccc2)cc(C(C)=O)c1C	TDP1 cell CPT 13µM, TDP1 cell noCPT inconclusive (no result: uPA generation, HT1080-NT tox, IL-1B inflam inh, HT1080 IDH1KD tx)
Cc1csc(=O)n1CCC(=O)OCC(=O)c1c(N)n(C)c(=O)n(C)c1=O	none
COc1ccc(C(CCNCc2ccc(OC)c(OC)c2)c2ccc(F)cc2)cc1 (stereo not drawn)	none
O=C(CN1C(=O)/C(=C\c2cccc(Br)c2)Oc2ccccc21)NCCCN1CCOCC1	TDP1 cell CPT inconclusive, IL-1B inflam inh -52, TDP1 cell noCPT 18µM
COCCCN=Cc1c(C)[nH]n(-c2ccc(Br)cc2Br)c1=O	none
Cc1ccc2[nH]c(O)c(N=Nc3nc4ccccc4s3)c2c1	TDP1 cell CPT 10µM, HT1080-NT tox inconclusive, TDP1 cell noCPT 7.3µM
CC1=C(C(=O)N(C)C)CC(CC(=O)NCCN2CCOCC2)C(=O)N1CCCN1CCCC1=O (stereo not drawn)	TDP1 cell CPT inconclusive (no result: uPA generation)
NC(=O)CC(NC(=O)Cc1ccc(Br)cc1)c1ccc(NCc2ccc(F)c(F)c2)c([N+](=O)[O-])c1 (stereo not drawn)	uPA generation inconclusive, TDP1 cell CPT 16.4µM, HT1080-NT tox inconclusive, TDP1 cell noCPT inconclusive, HT1080 IDH1KD tx inconclusive
Cc1oc2c(c1C(=O)Nc1ccccc1Br)C1=NCCN1C=N2	TDP1 cell CPT 18.4µM, TDP1 cell noCPT 20.6µM (no result: uPA generation, HT1080-NT tox, IL-1B inflam inh, HT1080 IDH1KD tx)
